In the library only some 2.6% were active in any assay of this set; here they are far more common.
p53ts 32C kill: cytotoxicity in p53ts cells at permissive temperature; H1299-p53A138V at 32C, ATP luminescence viability, 24 h; AID 924; Potency, µM (series often up to 46.1 µM), for inactives: at the top dose activity change, negative = cytotoxicity, usual class: cytotoxic; 0.93% of 130,000 active;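 note: 0% = DMSO and -100% = full killing by reference compound; nearly all actives have a fitted effect of over 55% in size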
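Cells: H1299 p53ts (A138V), 600/well, pre-incubated 16–30 h at 37C. Cpd up to 46 uM, 24 h, 32C. Readout: ATPlite luminescence, 20 min RT. Normalization: DMSO vs tamoxifen 100 uM. AC50 by Hill equation.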
Luciferase inh: inhibitors of firefly luciferase; purified firefly luciferase, luminescence, 8 min; Potency, µM (doses to about 57.1 µM), inactives show at the highest dose activity change, negative = inhibition, usual class: inhibitors; 2.2% of 72,000 active; AID 411; note: nearly all actives have a fitted effect of over 40% in size
Target sequence (P08659 whole entry, looked up): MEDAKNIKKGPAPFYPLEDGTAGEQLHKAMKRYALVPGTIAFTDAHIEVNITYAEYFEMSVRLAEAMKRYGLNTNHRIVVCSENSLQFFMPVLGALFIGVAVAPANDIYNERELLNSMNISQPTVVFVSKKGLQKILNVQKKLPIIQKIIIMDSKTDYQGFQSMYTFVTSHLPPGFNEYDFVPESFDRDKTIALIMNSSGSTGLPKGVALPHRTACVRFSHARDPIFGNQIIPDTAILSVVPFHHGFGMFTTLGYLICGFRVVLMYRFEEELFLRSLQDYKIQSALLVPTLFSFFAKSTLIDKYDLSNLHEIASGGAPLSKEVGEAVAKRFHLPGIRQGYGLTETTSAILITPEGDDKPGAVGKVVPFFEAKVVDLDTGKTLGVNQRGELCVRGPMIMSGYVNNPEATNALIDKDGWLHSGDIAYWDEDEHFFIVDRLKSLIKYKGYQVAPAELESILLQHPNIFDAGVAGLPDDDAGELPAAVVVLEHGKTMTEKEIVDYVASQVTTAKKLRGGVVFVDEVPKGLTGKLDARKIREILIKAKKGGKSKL
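Compounds were tested as concentration series (qHTS) against purified P. pyralis luciferase with luciferin and 10 uM ATP in 50 mM imidazole pH 7.2, 50 mM KCl, 7 mM MgCl2, 0.01% Tween 20, 0.05% BSA. Luminescence was read after 8 min at ambient temperature.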
p53ts 39C kill: kills p53ts cells at the nonpermissive temperature. H1299-p53A138V viability at 39C, ATP luminescence, 24 h. 1.5% of 130,000 active. Potency, µM (doses to about 46.1 µM), for the others: top-dose activity change, negative = cell killing, usual class: cytotoxic. AID 902; note: nearly all actives have a fitted effect of over 55% in size
* = called active by the depositor; ? = inconclusive; nt = not tested or not shown; [ ] = dose if it differs, or a comment. Calls come from the whole dose curve; as a rule, active = well fitted curve in the direction sought with a large enough effect; inconclusive = small, poorly fitted or top-dose-only effect, or another doubt; inactive = no such curve, though single readings can be large; an effect the other way counts as inactive or inconclusive. Unless noted, % is set by controls: 0 for no effect and ±100 for the full control effect; potency is the fitted concentration of half-maximal effect.

SMILES | p53ts 32C kill | Luciferase inh | p53ts 39C kill
COc1ccc(-n2nc(C(=O)NCC(=O)N3CCN(c4ccccn4)CC3)c3ccccc3c2=O)cc1 | 12.6µM* | 3.16µM* | 12.6µM*
Cc1nn(-c2ccccc2)c(Cl)c1C(=O)N1CCN(c2ncnc3c2cnn3-c2ccccc2)CC1 | 10µM* | 3.3% | ?
CN1CCc2nc(N)nc(-c3nc(N)nc4c3CN(C)CC4)c2C1 | -0.4%[9.22 µM] | 2.0%[11.4 µM] | 0.1%[9.22 µM]
Cc1ncc(COC(=O)C(C)C)c2cc(C(=O)Nc3ccccc3C(F)(F)F)c(=O)oc12 | -1.2% | nt | -9.4%
CCOC(=O)C1CCN(c2ncnc3c2cnn3-c2ccc(Cl)cc2)CC1 | nt | 1.5%[25.5 µM] | nt
CCC(O)c1nc2ccccc2n1Cc1cc(C)ccc1C (centres undefined) | 21.2% | nt | -16.0%
Cc1ccc(-c2nc(NC(=O)CSc3nc(C)nc4sc5c(c34)CCCC5)ns2)cc1 | 2.5% | nt | 15.3%
CCN(c1ccc(C)cc1)S(=O)(=O)c1nnc(NC(=O)c2cccs2)s1 | -3.6% | nt | -5.7%
CN(c1cccc(NC(=O)COc2ccc(Cl)cc2Cl)c1)S(C)(=O)=O | -27.9% | nt | ?
O=C(Nc1ccc(-c2nc3ccccc3o2)cc1)C1CCCO1 (centres undefined) | 15.8µM* | 5.01µM* | 10µM*
CC(C)S(=O)(=O)c1oc(-c2cccs2)nc1S(=O)(=O)c1ccc(F)cc1 | ? | nt | 3.16µM*
C=CCn1c(-c2ccc(OC)cc2)nc2ccccc21 | 15.8µM* | 25.1µM* | ?
C[C@@H]1Oc2ccc(C(=O)C[C@@H](C(=O)O)c3ccc4c(c3)OCO4)cc2O1 | 1.2%[9.22 µM] | 4.7%[11.4 µM] | 16.9%[9.22 µM]
CN(N=O)c1ccc(/C=C\c2ccnc3ccccc23)cc1 | -4.9%[9.22 µM] | 3.0%[11.4 µM] | -1.9%[9.22 µM]
COc1ccc(-c2nc3ccccc3n2Cc2ccccc2)cc1 | -1.2% | nt | -10.2%
CCOc1ccc(-n2ccnc2SCC(=O)Nc2ccc3c(c2)OCO3)cc1 | 1.1% | nt | -16.5%
CCN(c1ccccc1)S(=O)(=O)c1nnc(NC(=O)c2cccs2)s1 | 1µM* | nt | 1.26µM*
Cc1cc(C)c2c(=O)cc(C(=O)Nc3ccc(C)c(Cl)c3)oc2c1 | 3.5% | nt | -3.3%
Cc1cc(C)c(NC(=O)Cn2c(=O)n(Cc3ccc(C(=O)NCc4ccco4)cc3)c(=O)c3sccc32)c(C)c1 | ? | nt | 25.1µM*
O=C1c2ccccc2C(=O)c2c(O)c(O)cc(O)c21 | 5.2% | nt | -6.4%
CC(C)Nc1ncnc2c1cnn2-c1ccc(Cl)cc1 | 12.6µM* | 2.51µM* | 15.8µM*
CCC(Cn1nnc2ccccc2c1=O)NC(=O)Nc1cccc(C)c1C (centres undefined) | 1.8% | nt | -15.3%
Cc1ccc(NC(=O)CSc2cc(=O)n(C)c3ccc(Cl)cc23)c(Br)c1 | 3.1% | nt | ?
CCOc1ccccc1NC(=O)c1nn(-c2ccc(C)cc2)c(=O)n(C)c1=O | 3.3% | nt | -20.3%
Cc1ccc(OCc2nc(-c3ccccc3)no2)c(C)c1 | -16.0% | 15.8µM* | -3.1%
SMILES | p53ts 32C kill | Luciferase inh | p53ts 39C kill
CC(C)S(=O)(=O)c1oc(-c2ccc(F)cc2)nc1S(=O)(=O)c1ccccc1 | 3.98µM* | nt | 0.794µM*
O=C(CSc1nnc(SCc2ccc(Cl)cc2)s1)N1CCN(C(=O)c2ccco2)CC1 | 1.4% | 3.98µM* | -12.2%
Cc1ccc(-c2cc(C(=O)NCC3CCCO3)no2)cc1 (centres undefined) | ? | 12.6µM* | ?
CCc1ccc2oc(-c3cc(NC(=O)c4cccs4)ccc3Cl)nc2c1 | -19.8% | nt | 1.0%
O=C(Nc1cccs1)Nc1cc(C(F)(F)F)ccc1Cl | -13.6% | nt | 25.1µM*
O=C(Nc1ccc2nc(SCC(=O)N3CCCc4ccccc43)sc2c1)c1ccccc1 | -7.0% | nt | 17.1%
CCc1ccc2oc(-c3cc(N)ccc3Cl)nc2c1 | ? | 2.51µM* | 10µM*
Cc1ccc(-c2cc3c(n2-c2ccccc2F)CC(C)(C)CC3=O)cc1 | 2.2% | nt | -5.4%
Cc1ccc(NC(=O)c2c(C)oc3ccc(O)c(CN4CCCCCC4)c23)c(C)c1 | 11.7% | nt | -8.6%
O=C(Nc1ccc(SC(F)F)cc1)C1=COCCO1 | ? | 25.1µM* | ?
COc1ccc(C(=O)CSc2nnc(NC(=O)C3CC(=O)N(c4ccccc4)C3)s2)cc1 (centres undefined) | -27.7% | nt | -1.0%
CCOC(=O)c1cc(C)n(CC2CCC(C(=O)Nc3ccc(Cl)cc3)CC2)c1C (centres undefined) | 25.5% | nt | -6.6%
Cc1ccc(C)n1-n1cnc2sc(-c3ccccc3)cc2c1=O | -3.7% | -2.0% | -13.4%
CCOC(=O)c1c(NC(=O)c2ccoc2C)sc2c1CCC2 | 3.7% | 3.9% | 6.2%
COCCNc1ncnc2c1cnn2-c1ccc(Cl)cc1 | nt | 10µM* | nt
COc1cccc(NC(=O)COc2ccccc2C(N)=O)c1 | 15.8µM* | 7.94µM* | 10µM*
O=C(Nc1ccccc1C(F)(F)F)c1cc2nc(-c3ccccc3)cc(-c3ccccc3)n2n1 | 5.0% | nt | 15.8%
O=C(NC1CCCCCCC1)C1=COCCO1 | 12.4% | -8.7% | -11.0%
Cc1cccc2c1-c1sc(C(=O)NCCCN3CCN(c4cccc(Cl)c4)CC3)cc1CO2 | -3.4% | nt | 12.6µM*
NC(=O)c1ccccc1N/C=C/C(=O)c1ccco1 | ? | 10µM* | ?
COc1ccccc1NC(=O)CSc1nnc(N)s1 | -9.7% | nt | -18.4%
O=C(Nc1nnc(SCC(=O)N2CCCc3ccccc32)s1)c1ccc2ccccc2c1 | nt | nt | 3.16µM*
O=C(Nc1cccc(C(=O)N2CCN(c3ccc(F)cc3)CC2)c1)c1nsc2ccccc12 | -25.0% | nt | -28.9%
O=S(=O)(c1cccc(-c2nc3ccccc3s2)c1)N1CCCC1 | -5.2% | -4.8% | -12.6%
Cc1ccc(CSC2=Nc3ccccc3C3=NC(CCC(=O)NCCc4ccccc4)C(=O)N23)cc1 (centres undefined) | 14.2% | nt | 5.6%
SMILES | p53ts 32C kill | Luciferase inh | p53ts 39C kill
COc1ccc(-c2nc(S(=O)(=O)c3ccc(Cl)cc3)c(NCc3ccccc3)o2)cc1 | 10.0% | nt | 17.2%
CCOc1cccc2sc(N(Cc3cccnc3)C(=O)C3CCCCC3)nc12 | 13.4% | nt | 24.1%
CCS(=O)(=O)N1CCc2cc(C(=O)N3CCN(c4ccc(OC)cc4)CC3)ccc21 | -1.4% | nt | -8.8%
COC(=O)c1cc(-c2cccc(OC)c2)on1 | -9.3% | -23.0% | -14.9%
CCCCC1=NC2(CCCC2)C(=O)N1Cc1ccc(-c2ccccc2-c2nn[nH]n2)cc1 | -12.5% | nt | 0.1%
NC(=O)c1ccccc1NS(=O)(=O)Cc1ccccc1 | 6.4% | 1.2% | 9.3%
CCCCCCCC/C=C\CCCCCCCC(=O)NCc1ccc(O)c(OC)c1 | ? | -0.9% | 31.6µM*
COc1ccc(C)cc1N(C)C(=O)c1sc2nc3n(c(=O)c2c1C)CCCCC3 | -8.8% | nt | -9.6%
Cc1ccc(C(=O)/C=C/c2cn(CC(O)CN3CCCCCC3)c3ccccc23)cc1 (centres undefined) | ? | nt | 12.6µM*
COc1cccc(C2CC(=O)Nc3cc4c(cc32)OCCO4)c1OC (centres undefined) | 12.9% | nt | -18.1%
O=C(CSc1ncccc1-c1nc2ccccc2[nH]1)NCc1ccco1 | -11.3% | ? | -14.7%
Cc1cccc(C)c1OCC(=O)NCC1(N2CCOCC2)CCCCC1 | 0.7% | nt | -7.6%
COc1ccccc1CNC(=O)CCNS(=O)(=O)c1ccc2c(c1)CCCC(=O)N2 | 1.0% | nt | 21.1%
